Laboratory results published in the supplement of paper PMC7393113.
Counter-ions that a name gives are not always drawn. ± gives the standard deviation of the averaged measurements.

Tested on: iBMDM (immortalised mouse bone-marrow-derived macrophages), LPS-stimulated
Assay: mitochondrial superoxide (MitoSOX fluorescence) fold increase over unstimulated control; higher = more LPS-induced mitochondrial ROS (less inhibition)
Details: inhibitor concentration: 500 nM; LPS: 100 ng/ml; time after LPS: 1 h
Summary of the method: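 Cells were immortalised mouse bone-marrow-derived macrophages, plated in triplicate and switched to phenol-red-free 1% FCS/DMEM for 20 h. Kinase inhibitors (500 nM, 30 min) preceded MitoSox loading (1 μM, 10 min) and LPS addition (100 ng/ml), with 510/580 nm fluorescence read every 60 min for 4 h. Mitochondrial superoxide is reported as averaged fold induction over untreated macrophages.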

| Structure (SMILES) | mitochondrial superoxide |
| --- | --- |
| O=C(c1ccc(Nc2nccc(-c3cc4ccccc4s3)n2)cc1)N1CCC(N2CCCC2)CC1 [IKK-16 (IKK Inhibitor VII)] | 1.08 ± 0.084 |
| Cc1cc(Nc2cc(N3CCN(C)CC3)nc(Sc3ccc(NC(=O)C4CC4)cc3)n2)n[nH]1 [VX-680 (Tozasertib, MK-0457)] | 1.55 ± 0.069 |
| CNC(=O)c1c(F)cccc1Nc1nc(Nc2cc3c(cc2OC)CCN3C(=O)CN(C)C)nc2[nH]ccc12 | 1.28 ± 0.057 |
| Nc1ccc(C(=O)Nc2cccc(-c3nc(N4CCOCC4)c4oc5ncccc5c4n3)c2)cn1 | 1.15 ± 0.037 |
| COc1cc(Nc2ncc(F)c(Nc3ccc4c(n3)NC(=O)C(C)(C)O4)n2)cc(OC)c1OC [R406 (free base)] | 1.23 ± 0.07 |
| CC(C)(C)c1cc(NC(=O)Nc2ccc(-c3cn4c(n3)sc3cc(OCCN5CCOCC5)ccc34)cc2)no1 [Quizartinib (AC220)] | 1.15 ± 0.027 |
| CCc1nc(-c2cccc(C)c2)c(-c2ccnc(NC(=O)c3ccccc3)c2)s1 | 1.17 ± 0.028 |
| CN1CC[C@H](c2c(O)cc(O)c3c(=O)cc(-c4ccccc4Cl)oc23)[C@H](O)C1 [Flavopiridol HCl] | 1.31 ± 0.077 |
| CC(C)CCN1c2nc(Nc3cc(F)c(O)c(F)c3)ncc2N(C)C(=O)C1C (centres undefined) | 1.14 ± 0.036 |
| COC(=O)Nc1ccc(-c2nc(N3CCOCC3)c3cnn(C4CCN(C(=O)OC)CC4)c3n2)cc1 | 1.14 ± 0.026 |
| CN1CCN(S(=O)(=O)c2ccc(-c3cnc(N)c(C(=O)Nc4cccnc4)n3)cc2)CC1 | 1.34 ± 0.053 |
| O=c1c(-c2ccc(O)cc2)coc2cc(O)cc(O)c12 [Genistein] | 1.22 ± 0.079 |
| CC(C)(O)CC(=O)NCCn1ccc2ncnc(Nc3ccc(Oc4cccc(C(F)(F)F)c4)c(Cl)c3)c21 | 1.14 ± 0.019 |
| COc1cccc(-c2cc(=O)c3ccccc3o2)c1N | 1.48 ± 0.098 |
| Cn1cc(-c2[nH]c3cc(NC(=O)[C@H](N)C4CCCCC4)cc4c3c2C=NNC4=O)cn1 | 1.15 ± 0.062 |
| Cc1ccc(-n2nc(C(C)(C)C)cc2NC(=O)Nc2ccc(OCCN3CCOCC3)c3ccccc23)cc1 [BIRB 796 (Doramapimod)] | 0.987 ± 0.051 |
| Cc1ccc(-c2nn(C(C)(C)C)c3ncnc(N)c23)cc1 | 1.18 ± 0.043 |

| Structure (SMILES) | mitochondrial superoxide |
| --- | --- |
| COc1cc(OC)c(/C=C/S(=O)(=O)Cc2ccc(OC)c(NCC(=O)O)c2)c(OC)c1 | 1.071 ± 0.0096 |
| C=CC(=O)N1CCC[C@@H](n2nc(-c3ccc(Oc4ccccc4)cc3)c3c(N)ncnc32)C1 | 1.26 ± 0.099 |
| COc1cc2/c(=N/c3ccc(Br)cc3F)nc[nH]c2cc1OCC1CCN(C)CC1 [Vandetanib (ZD6474)] | 1.57 ± 0.036 |
| COc1ccc2c(Oc3ccc(NC(=O)c4c(C)n(CC(C)(C)O)n(-c5ccccc5)c4=O)nc3)ccnc2c1 | 1.09 ± 0.031 |
| O=C1c2ccc(Nc3ccc(F)cc3F)cc2CCc2ccc(OC[C@H](O)CO)cc21 [Skepinone-L] | 1.43 ± 0.05 |
| CO[C@H]1C[C@@H]2CC[C@@H](C)[C@@](O)(O2)C(=O)C(=O)N2CCCC[C@H]2C(=O)O[C@H]([C@H](C)C[C@@H]2CC[C@@H](OCCO)[C@H](OC)C2)CC(=O)[C@H](C)/C=C(\C)[C@@H](O)[C@@H](OC)C(=O)[C@H](C)C[C@H](C)/C=C/C=C/C=C/1C [Everolimus (RAD001)] | 1.37 ± 0.055 |
| Cc1[nH]c(/C=C2\C(=O)Nc3ccc(S(=O)(=O)N(C)c4cccc(Cl)c4)cc32)c(C)c1C(=O)N1CCN(C)CC1 | 1.33 ± 0.11 |
| Nc1nc(N)c2nc(-c3cccc(O)c3)cnc2n1 | 1.03 ± 0.016 |
| O=C(Cc1ccc(-c2ccc(OCCN3CCOCC3)cc2)cn1)NCc1ccccc1 | 1.31 ± 0.1 |
| Oc1ccc2ccccc2c1SSc1c(O)ccc2ccccc12 | 1.17 ± 0.049 |
| Cc1cn(-c2cc(NC(=O)c3ccc(C)c(Nc4nccc(-c5cccnc5)n4)c3)cc(C(F)(F)F)c2)cn1 [Nilotinib (AMN-107)] | 1.45 ± 0.049 |
| CN(C)c1ccc(-c2nc3ncc(Cl)c(N4CCN(CC(=O)Nc5nccs5)CC4)c3[nH]2)cc1 | 1.21 ± 0.037 |
| Cn1cnc2c(F)c(Nc3ccc(Br)cc3F)c(C(=O)NOCCO)cc21 | 1.13 ± 0.046 |
| Cc1ncc(-c2ccnc(Nc3ccc(S(C)(=O)=O)cc3)n2)n1C(C)C | 1.36 ± 0.052 |
| COc1cc2nccc(Oc3ccc(NC(=O)C4(C(=O)Nc5ccc(F)cc5)CC4)cc3)c2cc1OC | 1.41 ± 0.041 |
| Cc1nc(Nc2ncc(C(=O)Nc3c(C)cccc3Cl)s2)cc(N2CCN(CCO)CC2)n1 [Dasatinib] | 1.51 ± 0.022 |
| CC1=C(C(=O)Nc2cc3cn[nH]c3cc2F)C(c2ccc(C(F)(F)F)cc2)CC(=O)N1 (centres undefined) | 1.23 ± 0.085 |
